# Source: PubChem (The Scripps Research Institute Molecular Screening Center)
# In the library only some 3.4% were active in any assay of this set; here they are far more common.
# GPR151 activ: human GPR151 activation; PathHunter beta-arrestin GPR151 cells, luminescence; activation, % at 11.2 µM; 650,000 tested, 1% active; in the data active means activation above about 4.9%;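 further: 0% = median of compound wells and 100% = cells with positive control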
# FBW7 act: human FBW7 E3 ligase activation, primary screen. Q969H0. AID 1259310. normalized activity (activation), % at 26.1 µM. 650,000 tested, 0.13% active. AlphaScreen FBW7–phospho-cyclin E peptide binding, activator screen; in the data active means normalized activity above about 1.9%;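 further: purified mutant Fbw7 with reduced substrate affinity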
# MITF inh: blocks human microphthalmia-associated transcription factor | O75030 | AlphaScreen MITF homodimerization, bead proximity signal | inhibition, % at 2.6 µM | 650,000 tested, 0.91% active | AID 1259374; in the data active means inhibition above about 50%;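 further: 0% = vehicle wells with protein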
# TEAD-YAP inh: TEAD-YAP interaction inhibition. HEK-TIYL cells, TEAD-Gal4/YAP UAS-luciferase luminescence. inhibition, % at 9.12 µM. 640,000 tested, 1.4% active. AID 1259422; in the data active means inhibition above about 32%;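 further: 0% = median of test compound wells and 100% = reference inhibitor wells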
# * marks the source's active call; other numbers are inactive results.
SMILES,GPR151 activ,FBW7 act,MITF inh,TEAD-YAP inh
COc1ccc(-c2c(C)oc3cc(OCC(=O)OC(C)C)ccc3c2=O)cc1OC,0,0,10,2
COc1ccc(C2=NC(C(C)C)NC(c3cc(Cl)ccc3O)C2)cc1 (stereo not drawn),-1,0,-3,-32
CCCCNCCOc1cc(C)ccc1C,-1,0,14,5
CCN(CC)c1ccc(/C=N/Nc2ccccc2[N+](=O)[O-])c(O)c1,1,0,2,40*
CCc1ccc(CNc2ccc(CNc3ncn[nH]3)cc2)cc1,0,0,0,-8
CN(C)c1ccc(/C=C(\NC(=O)c2ccccc2F)C(=O)Nc2ccc(F)c(Cl)c2)cc1,0,0,61*,-6
COc1ccc2cc3cc(C(=O)NC4CC4)sc3nc2c1,-5,0,-1,74*
CC(=O)NCC(=O)OCC(=O)Nc1ccccc1[N+](=O)[O-],0,0,-6,7
COc1cccc(C(=O)Nc2ccc3nc(N4CCN(c5ncccn5)CC4)cc(C)c3c2)c1OC,2,0,12,43*
N#Cc1c(NC(=O)c2cccnc2Cl)oc(-c2ccco2)c1-c1ccco1,0,0,22,0
CCCC(=O)NCc1ccc(OC)cc1,1,0,-2,-15
CCC(=O)NC(c1ccccc1Cl)c1ccc2cccnc2c1O (stereo not drawn),0,-2,31,89*
CCc1ccc(C2(C)SC(NC(C)=O)=NN2C(C)=O)cc1 (stereo not drawn),0,0,8,-6
CN1CCN(Cc2cc(COCc3ccccc3)c3cccnc3c2O)CC1,-1,-1,101*,74*
O=C1CN(S(=O)(=O)c2ccc3[nH]c4c(c3c2)CCCC4)c2ccccc2N1,1,0,-15,62*
Cc1cc2cc(C#N)c(NCCCNC(=O)c3cccnc3)nc2cc1C,4,0,-10,-2
COC(=O)NC(c1ccccc1)c1ccccc1,0,0,8,-6
Cc1c(Nc2ccc(/C=C3\C(=O)Nc4ccccc43)cc2)c(=O)n(-c2ccccc2)n1C,1,0,5,54*
Cc1ccnc(NC(c2ccco2)c2c(C)[nH]c3ccccc23)c1 (stereo not drawn),0,0,-9,38*
CCc1ccc2nc(SCC(N)=O)c(C#N)cc2c1,1,0,-9,50*
CCOc1ccc(NC(=O)c2cc(OC)c(OC)c(OC)c2)cc1,1,0,-2,55*
O=C(c1cccc(OC2CCN(CC3CC=CCC3)CC2)c1)N1CCOCC1 (stereo not drawn),0,0,-1,4
O=C(c1cc(COc2ccc3ncccc3c2)on1)N1CCC(N2CCSCC2)CC1,1,0,-10,43*
Fc1ccccc1-c1cc(NCCCN2CCOCC2)nc(-c2ccccn2)n1,1,-1,17,37*
Cc1cc(C)c(S(=O)(=O)Nc2ccc3c(c2)N(C(=O)C(C)C)CCC3)cc1C,1,0,-8,46*
SMILES,GPR151 activ,FBW7 act,MITF inh,TEAD-YAP inh
COc1ccc(NC(=O)CCCCCn2c(SCC(=O)Nc3ccccc3OC)nc3ccsc3c2=O)cc1,-1,0,5,5
Cc1cn(C2CC(OS(C)(=O)=O)C(COS(C)(=O)=O)O2)c(=O)[nH]c1=O (stereo not drawn),-1,0,-4,-4
CC(=O)N(C1=C(N2CCCC2)C(=O)c2ccccc2C1=O)c1cccc(F)c1,-2,0,18,42*
CCCCC(=O)Nc1c2c(nc3c1CCC3)CCCC2,0,0,-6,-4
CC(C)CC1c2[nH]c3ccccc3c2CCN1C(=O)c1csnn1 (stereo not drawn),1,0,4,40*
N#CC(C#N)=NNc1ccc(O)c(C(=O)O)c1,0,0,79*,3
COc1ccc(/C=C2\C(=O)N(c3ccc4ccccc4c3)N=C2C)cc1O,0,-1,4,-10
CC(C)(C)c1ccc(NC(=O)c2cnc3ccccn23)cc1,-1,1,21,55*
O=C(N/N=C\c1ccc([N+](=O)[O-])s1)c1cncc(Br)c1,-1,0,10,65*
C[C@H](NS(=O)(=O)c1cccc2nsnc12)C(=O)OCC(N)=O,2,0,2,-2
CCCCCC1OCC2(CO)C(C)C=C(C)C1C2C (stereo not drawn),0,0,-4,0
CCCNc1nc(Nc2ccccn2)nc2c1ncn2-c1ccsc1,-1,0,9,62*
COc1ccc(Cl)cc1NS(=O)(=O)c1ccc(C)cc1OC,0,0,-7,52*
O=C(NCc1nc(NCCCc2ccccc2)c2ccccc2n1)c1ccsc1,0,0,-9,34*
CCN1CCN(CC(O)COc2ccc(C)cc2C)CC1 (stereo not drawn),0,0,-2,-1
CCOC(=O)c1oc2ccccc2c1NC(=O)C1CCN(S(=O)(=O)c2ccc(C)cc2)CC1,-2,1,16,35*
O=C(O)C1Nc2c(F)cccc2C2C=CCC12 (stereo not drawn),-1,0,78*,8
Cc1ncc2c(c1CNC(=O)Cc1cccs1)CCN(C(=O)CCC1CCCC1)C2,0,0,9,-8
O=C(N/N=C/c1ccc(/C=N/NC(=O)c2ccccc2O)cc1)c1ccccc1O,0,0,16,59*
N[C@H](Cc1cccc(Cl)c1)c1nc2ccc(-c3cn[nH]c3)cc2c(=O)[nH]1,0,-1,-9,69*
Cc1ccc(NC(=O)/C(C#N)=C/c2c(Oc3ccccc3F)nc3ccccn3c2=O)cc1,0,1,12,2
COc1cccc(S(=O)(=O)NCc2ccc(C(=O)Nc3cccnc3)cc2)c1,0,0,12,50*
COCCCNC(=O)CC(NS(=O)(=O)c1ccc(NC(C)=O)cc1)C(C)C (stereo not drawn),-1,0,7,-4
Cc1cc(OCCCCN2CC(C)OC(C)C2)ccc1[N+](=O)[O-] (stereo not drawn),2,0,40,12
COc1ccc(OC)c(NC(=O)c2cnc(N3CCN(c4ccccc4OC)CC3)c3ccccc23)c1,-1,0,-5,40*
SMILES,GPR151 activ,FBW7 act,MITF inh,TEAD-YAP inh
CN(C)c1ccc(C2C(=O)N(C3CCCCC3)CC(=O)N2Cc2cccs2)cc1 (stereo not drawn),1,0,0,30
Cc1cc(O)ccc1N/C=C/C(=O)c1ccccc1,-3,0,-5,74*
COc1ccccc1C(=O)Nc1ccc2nc(SCC(=O)NCCOc3ccccc3)sc2c1,1,0,-2,53*
N/C(=N\N=C\c1cccc([N+](=O)[O-])c1)SC1CC(=O)N(c2cccc([N+](=O)[O-])c2)C1=O (stereo not drawn),1,0,1,-7
COC(=O)C1=NN(C(=O)Cc2ccccc2)C(O)(C(C)(C)C)C1 (stereo not drawn),0,2.0*,16,-1
O=C(Nc1c[nH]c(=O)[nH]c1=O)c1ccc2c(c1)C(=O)N(c1ccc([N+](=O)[O-])cc1)C2=O,0,0,-1,5
CC1CCCN(C2CCN(S(=O)(=O)c3ccccc3)CC2)C1 (stereo not drawn),-1,0,12,6
CC(=O)c1ccc(NC(=O)Nc2ccc(S(=O)(=O)N3CCCC3)cc2)cc1,-1,0,9,17
Oc1ccc(-c2csc3nc(-c4ccccc4)nn23)c(O)c1,-1,0,14,34*
CC1CCCCC1NC(=O)Cn1ccc2ccccc21 (stereo not drawn),-1,0,26,4
COc1ccc(S(=O)(=O)Nc2ccc(NC(C)=O)cc2)cc1Cl,0,0,-5,1
COc1ccccc1CCNCc1ccc(C(=O)O)s1,1,0,2,7
